Consider 40 molecules from PubChem BioAssay (NCI).

About 79,000 compounds went through this panel and 15% of them were active in at least one assay; those are over-represented in the sample as a whole. Values without a mark were called inactive. Activity calls are given as the source filed them. Rule as the data show it: active = growth inhibition above about 70%; inactive = the rest.

The first test in a line: NCI Yeast Anticancer Drug Screen. Data for the bub3 strain (AID 167). Conditions: S. cerevisiae bub3 mutant strain, at 50.0 µM, active compounds read high. In outline:
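Compounds were applied to a genetically altered yeast strain carrying a cell-cycle control defect. Growth inhibition was scored against vehicle-treated controls.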
Take `CC1CC[Si](C)(C)CC12C(=O)NC(=O)NC2=O` (stereo not given): the growth inhibition is 10.1%.
The same measure, in the same setting: the result for `Nc1nc(N)c(N)c(N)n1` reads -3.05%; that for `CCC(=O)c1ccc(N)cc1`, -4.8%.
On the same count and under the same terms, next, `CNC(Cc1ccccc1)c1cccc(OC)c1O` (stereo not given): -14.2%; `O=C(O)/C=C/C(=O)O.[Ni]`: 0.35%; `CCOP(=O)(O)CP(=O)(O)OCC.CCOP(=O)(O)CP(=O)(O)OCC.[Cr]`: 2.7%.
For the molecule `COc1cc2c(cc1O)-c1c(OC)c(O)cc3c1C(C2)N(C)CC3` (stereo not given), the growth inhibition is -24.4%.
In the case of `C/C(=N\N=C(N)N)C(CN(C)C)C(c1ccccc1)c1c(O)c2ccccc2oc1=O` (stereo not given), the growth inhibition is -1.5%.
For the molecule `Cc1cc(NC(=O)CCc2ccc(N)cc2)ccc1S(=O)(=O)F`, the growth inhibition is 95% (active).
Same read-out and setting: the result for `[Cu].[NH2-].[NH2-].[NH2-].[NH2-]` reads -4.05%.
As to `CCN(CC)C(=S)Cl`, the growth inhibition was 19.1%.
`N#CCCc1ccccc1`: the growth inhibition is -1.1%.
Still for that read-out and setting: next, `C=C[CH2][Sn]([CH2]C=C)([CH2]CCC)[CH2]CCC`: 99.5% (active).
Same read-out and setting: the result for `CC1(C)OC2COC(CN=[N+]=[N-])C2O1` (stereo not given) reads 3%; that for `C=CC(Cl)OC(=O)C(C)O` (stereo not given), 1.55%.
The same measure, in the same setting: the result for `CC(CN1NC12CCCC2)N1NC12CCCC2` (stereo not given) reads 15.6%.
`[CH3][Hg][O]C(C)=O`: the growth inhibition is 99.7% (active).
The same measure, in the same setting: the result for `COC(=O)C(CCC(=O)O)NC(=O)OCc1ccccc1` (stereo not given) reads 4.55%; that for `O=C(C/C(=N/O)C(=O)NC1=C(Cl)C(=O)c2ccccc2C1=O)CC(c1ccccc1)c1c(O)c2ccccc2oc1=O` (stereo not given), 84.7% (active); that for `CCOC(OCC)c1ccccc1.[C-]#[O+].[C-]#[O+].[C-]#[O+].[Cr]`, 32.7%.
Regarding `CCN1/C(=C/C=C2\CCC(/C=C/c3sc4ccc(Cl)cc4[n+]3CC)=C2N(c2ccccc2)c2ccccc2)Sc2ccc(Cl)cc21`, the growth inhibition is 57.4%.
Still for that read-out and setting: next, `Cc1nc2cccc(F)c2c(=O)n1-c1nnc(C(F)(F)F)s1`: -6.4%; `CCC[As](=O)(O)c1ccc(Cl)cc1`: 94.7% (active); `[N-]=[N+]=NC(=O)Nc1ccccc1F`: -19.6%.
With `O=C(Nc1ccccc1)N(C1=NCC(CI)S1)c1ccc(F)cc1F` (stereo not given), the growth inhibition is 2.95%.
Same read-out and setting: the result for `CC(=O)C(C)(C)C` reads 3.5%.
`CC(SC(C)C(=O)N/N=C/c1ccc(N(CCCl)CCCl)cc1)C(=O)N/N=C\c1ccc(N(CCCl)CCCl)cc1` (stereo not given): the growth inhibition is 5.05%.
Take `CC12CC/C(=C3/C=CC(=O)S3)C=C1CCC1C2CCC2(C)C(O)CCC12` (stereo not given): the growth inhibition was -19.6%.
The same measure, in the same setting: the result for `N#Cc1ccc(C(Cl)(Cl)Cl)cc1` reads -3.15%; that for `CC(C)(C)C1COP(=O)(C(C)(C)C)OC1` (stereo not given), 10.6%.
On the same count and under the same terms, next, `CCCCCCCC(=O)[O-].N.N.N.N.N.[Co+3].[O-][Cl+3]([O-])([O-])[O-]`: -10.7%.
Still for that read-out and setting: next, `CC/C=C/C1(C)C(=O)NC(=S)NC1=O`: 11.4%; `Clc1ccc(NC2=NCCS2)cc1Cl`: -3.05%.
With `NC(CP(=O)(O)O)C(=O)O` (stereo not given), the growth inhibition is -32.4%.
As to `CCC(=O)C(CC(C)[N+](C)(C)C)(c1ccccc1)c1ccccc1` (stereo not given), the growth inhibition was -18.5%.
Take `CC(=[N-])CC(C)=O.CC(=[N-])CC(C)=O.[Cu+2]`: the growth inhibition is -4.4%.
Take `O=C1CN=C(c2ccccc2)c2cc(Cl)ccc2N1`: the growth inhibition is 8.55%.
For the molecule `OC(c1ccc2ccccc2n1)C1CCCCN1` (stereo not given), the growth inhibition is -1.7%.
`NC(=O)Cc1ccccc1`: the growth inhibition is -2.45%.
Same read-out and setting: next, `CCCCOP(=S)(OCCCC)Oc1ccc(Cl)cc1Cl`: 17.5%.

A short description of another test: NCI Yeast Anticancer Drug Screen. Data for the mlh1 rad18 strain (AID 175). Conditions: S. cerevisiae mlh1 rad18 strain growth inhibition; at 50.0 µM; active compounds read high. In outline: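 Growth inhibition of the yeast strain was measured after compound exposure and expressed relative to vehicle-treated controls. The strain carries defined defects in DNA damage repair.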
In the case of `CC1CC[Si](C)(C)CC12C(=O)NC(=O)NC2=O` (stereo not given), the growth inhibition was -7.05%.
As for `Nc1nc(N)c(N)c(N)n1`, the growth inhibition is 34.2%.
Still for that read-out and setting: the result for `CCC(=O)c1ccc(N)cc1` reads 6.25%.
Take `CNC(Cc1ccccc1)c1cccc(OC)c1O` (stereo not given): the growth inhibition is -10.8%.
Same read-out and setting: the result for `O=C(O)/C=C/C(=O)O.[Ni]` reads 0.5%; that for `CCOP(=O)(O)CP(=O)(O)OCC.CCOP(=O)(O)CP(=O)(O)OCC.[Cr]`, -27.2%.
Consider `COc1cc2c(cc1O)-c1c(OC)c(O)cc3c1C(C2)N(C)CC3` (stereo not given), for which the growth inhibition was -46.9%.
Same read-out and setting: next, `C/C(=N\N=C(N)N)C(CN(C)C)C(c1ccccc1)c1c(O)c2ccccc2oc1=O` (stereo not given): 16.8%; `Cc1cc(NC(=O)CCc2ccc(N)cc2)ccc1S(=O)(=O)F`: 95.2% (active); `[Cu].[NH2-].[NH2-].[NH2-].[NH2-]`: -23.6%.
Take `CCN(CC)C(=S)Cl`: the growth inhibition is -24.5%.
In the case of `N#CCCc1ccccc1`, the growth inhibition was 0.65%.
The same measure, in the same setting: next, `C=C[CH2][Sn]([CH2]C=C)([CH2]CCC)[CH2]CCC`: 99.4% (active).
As for `CC1(C)OC2COC(CN=[N+]=[N-])C2O1` (stereo not given), the growth inhibition is -3.75%.
In the case of `C=CC(Cl)OC(=O)C(C)O` (stereo not given), the growth inhibition is 6.4%.
Same read-out and setting: next, `CC(CN1NC12CCCC2)N1NC12CCCC2` (stereo not given): -35.5%.
On to `[CH3][Hg][O]C(C)=O`, for which the growth inhibition is 99.7% (active).
Regarding `COC(=O)C(CCC(=O)O)NC(=O)OCc1ccccc1` (stereo not given), the growth inhibition was 19.5%.
The same measure, in the same setting: the result for `O=C(C/C(=N/O)C(=O)NC1=C(Cl)C(=O)c2ccccc2C1=O)CC(c1ccccc1)c1c(O)c2ccccc2oc1=O` (stereo not given) reads 87.6% (active); that for `CCOC(OCC)c1ccccc1.[C-]#[O+].[C-]#[O+].[C-]#[O+].[Cr]`, 8.8%.
Take `CCN1/C(=C/C=C2\CCC(/C=C/c3sc4ccc(Cl)cc4[n+]3CC)=C2N(c2ccccc2)c2ccccc2)Sc2ccc(Cl)cc21`: the growth inhibition is 56.7%.
Regarding `Cc1nc2cccc(F)c2c(=O)n1-c1nnc(C(F)(F)F)s1`, the growth inhibition is 15.5%.
Still for that read-out and setting: the result for `CCC[As](=O)(O)c1ccc(Cl)cc1` reads 99.2% (active); that for `[N-]=[N+]=NC(=O)Nc1ccccc1F`, 16.1%; that for `O=C(Nc1ccccc1)N(C1=NCC(CI)S1)c1ccc(F)cc1F` (stereo not given), -40.1%.
As to `CC(=O)C(C)(C)C`, the growth inhibition is 24.1%.
As to `CC(SC(C)C(=O)N/N=C/c1ccc(N(CCCl)CCCl)cc1)C(=O)N/N=C\c1ccc(N(CCCl)CCCl)cc1` (stereo not given), the growth inhibition is 26.1%.
For `CC12CC/C(=C3/C=CC(=O)S3)C=C1CCC1C2CCC2(C)C(O)CCC12` (stereo not given), the growth inhibition is 15.8%.
Same read-out and setting: the result for `N#Cc1ccc(C(Cl)(Cl)Cl)cc1` reads -5.65%.
In the case of `CC(C)(C)C1COP(=O)(C(C)(C)C)OC1` (stereo not given), the growth inhibition is 16.2%.
For the molecule `CCCCCCCC(=O)[O-].N.N.N.N.N.[Co+3].[O-][Cl+3]([O-])([O-])[O-]`, the growth inhibition was -13.3%.
Same read-out and setting: the result for `CC/C=C/C1(C)C(=O)NC(=S)NC1=O` reads -2.95%.
`Clc1ccc(NC2=NCCS2)cc1Cl`: the growth inhibition was 10.9%.
Same read-out and setting: the result for `NC(CP(=O)(O)O)C(=O)O` (stereo not given) reads -37.6%; that for `CCC(=O)C(CC(C)[N+](C)(C)C)(c1ccccc1)c1ccccc1` (stereo not given), 6.5%.
On the same count and under the same terms, the result for `CC(=[N-])CC(C)=O.CC(=[N-])CC(C)=O.[Cu+2]` reads 8.2%; that for `O=C1CN=C(c2ccccc2)c2cc(Cl)ccc2N1`, 32.2%.
For the molecule `OC(c1ccc2ccccc2n1)C1CCCCN1` (stereo not given), the growth inhibition was 11.1%.
For `NC(=O)Cc1ccccc1`, the growth inhibition was 24.9%.
In the case of `CCCCOP(=S)(OCCCC)Oc1ccc(Cl)cc1Cl`, the growth inhibition is -1.95%.
